From paper PMC4552634, “A New Set of Chemical Starting Points with Plasmodium falciparum Transmission-Blocking Potential for Antimalarial Drug Discovery” (PLoS ONE, 2015)
Out of some 13,000 compounds screened, about 3,200 (25%) showed an effect of 50% or more. The list shows a part of the results.

test system: P. falciparum stage V gametocytes; set-up: BacTiter-Glo ATP luminescence viability of purified stage V gametocytes in 384-well plates, per cent inhibition versus DMSO; details: 48 h, 5 µM; inhibitor

| SMILES | % Inhibition [%] |
| --- | --- |
| Cc1cc(C(=O)Nc2ccc(C)c(-c3nc(N(C(=O)c4ccc(F)c(C)c4)C4CCNCC4)nc4c3ccc(=O)n4-c3c(F)cccc3F)c2)ccc1F [TCMDC-135913] | 55.46 |
| FC(F)(F)c1ccc(-c2ccc(CNC3CCN(CCN4CCOCC4)CC3)cc2)cc1 [TCMDC-136025] | 39 |
| CC(=O)Nc1ccc(Nc2cc(C)nc(Nc3ccc(NC(C)=O)cc3)n2)cc1 [TCMDC-125764] | 22.75 |
| Nc1cccc(CNCc2cccc(-c3csc(-c4nc5ccccc5[nH]4)c3)c2)c1 [TCMDC-132925] | -31.54 |
| Cc1ccc(C)c(CC(=O)N2CCC(n3c(C)nc4ccc(F)cc43)CC2)c1 [TCMDC-124790] | 89.97 |
| Cc1ccc2cc(NC(=O)c3cccc(C(=O)Nc4ccc5nc(C)ccc5c4)n3)ccc2n1 [TCMDC-139460] | -22.62 |
| CC(=O)Nc1ccc(Nc2c3ccccc3nc3ccccc23)cc1 [TCMDC-124356] | 67.17 |
| COc1ccc(Nc2nc(N/N=C/c3cc(Br)ccc3O)nc(Nc3ccc([N+](=O)[O-])cc3)n2)cc1 [TCMDC-124182] | 30.94 |
| COc1ccc(CNC2CCN(C)CC2)cc1-c1ccc(S(=O)(=O)NCc2cccnc2)s1 [TCMDC-132261] | 20.62 |
| CON=Cc1ccn(-c2ccc(O)c3c2C[C@H]2C[C@H]4[C@H](N(C)C)C(=O)C(C(N)=O)=C(O)[C@@]4(O)C(=O)C2=C3O)c1 [TCMDC-138646] | 4.088 |
| Fc1ccc2nc(Nc3nc(-c4ccccn4)cs3)sc2c1 [TCMDC-125540] | 71.85 |
| Cc1c(Cl)ccc2c(C(=O)Nc3ccncc3)cc(-c3cccnc3)nc12 [TCMDC-125224] | 6.226 |
| Cc1cccc2[nH]c(-c3cccc(-c4cccc(NC(=O)c5ccc(C(N)=O)cc5)c4)c3)nc12 [TCMDC-132192] | -7.489 |
| CCOc1cc2ncnc(Nc3ccc(OCc4c(F)cccc4F)c(OC)c3)c2cc1OCC [TCMDC-131911] | 15.37 |
| COc1ccc(-c2nc3nc4ccccc4cc3[nH]2)c(OCC(O)CNC(C)C)c1 (stereo not drawn) [TCMDC-137443] | 26.08 |
| Cc1cc(-c2nc3ccc(CN4CCN(C)CC4)cc3[nH]2)nn1Cc1cc(Cl)ccc1OCc1ccccc1 [TCMDC-136883] | 19.79 |
| CN(C)C(=O)O[C@@H]1CN[C@H](C#Cc2cc3ncnc(Nc4ccc5c(cnn5Cc5cccc(F)c5)c4)c3s2)C1 [TCMDC-135233] | 25.46 |
| COc1ccc(C(=O)NCC(C)(C)c2nc(-c3ccc(Cl)c(O)c3)c(-c3ccncc3)[nH]2)cc1OCCN(C(C)C)C(C)C [TCMDC-140736] | 2.982 |
| COc1ccc(CCN2CCC(CN(C)Cc3cnn(-c4ccccc4)c3)CC2)cc1 [TCMDC-124632] | -8.037 |
| Cc1ccc(Cn2cnc(N3CC(C)NC(C)C3)cc2=O)cc1NC(=O)Nc1ccc(-c2ccccc2)cc1 (stereo not shown) [TCMDC-133371] | 24.76 |
| c1ccc(CCNc2ccnc(Nc3ccc4n[nH]nc4c3)n2)cc1 [TCMDC-136881] | 0.773 |
| CN1CCCC(CN2CCN(Cc3cccc(-c4ccc(-c5nc6ccc(F)cc6[nH]5)cc4)c3)CC2)C1 (stereo not drawn) [TCMDC-133891] | 104.2 |
| CC(C)COc1ccc(Cl)cc1Cc1ccc(-c2nc3c(F)cccc3[nH]2)o1 [TCMDC-136661] | 74.56 |
| Fc1cccc(C=NNc2ccnc3ccccc23)c1 [TCMDC-142058] | -35.92 |
| CC(C)[C@H](NC(=O)c1ccc(O)c(-c2cccc(C(F)(F)F)c2)c1)C(=O)NC1CCCc2ccccc21 (stereo partly shown) [TCMDC-140819] | -19.12 |

| SMILES | % Inhibition [%] |
| --- | --- |
| Cc1ccc(NC(=O)c2ccc(N3CCN(c4ccncc4)CC3)cc2)cc1F [TCMDC-135126] | 6.025 |
| COc1ccc2ncc(F)c(CCN3CCC(NCc4cc5c(cn4)OCCS5)CC3)c2c1 [TCMDC-134569] | 54.76 |
| CCN(CC)CCNC(=O)c1ccc(NC(=O)c2cc(-c3ccncc3)nc3ccccc23)cc1 [TCMDC-124495] | 0.6549 |
| Cc1cccc2c3c([nH]c12)C1(CCN(CCc2ccccc2)CC1)NC(C(=O)NCc1ccccc1)C3 (stereo not drawn) [TCMDC-141245] | -39.36 |
| COc1cc2nc(NCCc3ccccc3)nc(NCCCc3ccccc3)c2cc1OC [TCMDC-135301] | 108 |
| COc1ccc(CNCc2ccccc2)cc1-c1cccc(S(=O)(=O)NCCN2CCCC2)c1 [TCMDC-132268] | 57.83 |
| O=C(Nc1cccc(C(F)(F)F)c1)c1cccc(S(=O)(=O)NCC2CCCN(Cc3ccccc3)C2)c1 (stereo not shown) [TCMDC-133685] | -6.422 |
| CCCN(CCC)C(=O)c1cc(C(=O)N[C@@H](Cc2ccccc2)[C@H](O)CNC(C)(C)c2cccc(C(F)(F)F)c2)cc(N2CCCCS2(=O)=O)c1 [TCMDC-134675] | 20.25 |
| COc1ccc(O)c(C(=O)c2cnc3c(c2)c(-c2ccc(F)cc2)c(C#N)c(=O)n3C)c1 [TCMDC-124509] | -11.41 |
| CC1(C)N=C(N)N=C(N)N1OCCSCc1cc(Cl)sc1Cl [TCMDC-131620] | 30.29 |
| COc1ccc(CNCc2ccc(-c3ccc(-c4nc5cc(C(F)(F)F)ccc5[nH]4)s3)cc2)cc1.O=C(O)C(F)(F)F [TCMDC-132719] | -32.49 |
| CCCN1CCN(CCCCNc2c3ccccc3nc3ccccc23)CC1 [TCMDC-137576] | 93 |
| COCc1cccc(-c2cc(-c3ccc(S(C)(=O)=O)cc3)cnc2N)c1 [TCMDC-133342] | 35.59 |
| Cc1cc(N[C@@H](CC(C)C)C(=O)NCCc2ccccc2)nc(NCC2CCCCC2)n1 [TCMDC-134920] | -75.82 |
| O=[N+]([O-])c1cccc(Nc2nccc(-c3cnn4ncccc34)n2)c1 [TCMDC-138697] | -28.72 |
| Cc1ccc(F)c(OCC2CCN(c3ncc(C(=O)NC4CC4)cc3Cl)CC2)c1 [TCMDC-134038] | 21.14 |
| Cc1cccc2nc(-c3ccc(-c4cccc(NC(=O)Nc5ccc(Cl)cc5)c4)s3)[nH]c12 [TCMDC-133175] | 74.56 |
| CCOCCCn1c(=N)c(C(=O)NCc2ccc(F)cc2)cc2c(=O)n3cccc(C)c3nc21 [TCMDC-125407] | 36.21 |
| Cc1c(F)cc(C(=O)NC2CC2)cc1-c1ccc2c(cnn2S(=O)(=O)c2ccc(C#N)cc2)c1 [TCMDC-135240] | -5.005 |
| NC1CCCN(Cc2cccc(-c3ccc(-c4nc5ccccc5[nH]4)cc3)c2)C1 (stereo not shown) [TCMDC-133848] | 22.08 |
| CC(=O)N(C)C1CCN(Cc2cccc(-c3ccc(-c4nc5ccc(C(F)(F)F)cc5[nH]4)cc3)c2)C1 (stereo not drawn) [TCMDC-133884] | -40.19 |
| Cc1onc(-c2c(Cl)cccc2Cl)c1C(=O)NC1=NC(C)(C)ON1c1ccccc1 [TCMDC-123777] | -4.951 |
| COc1ccc2nc3cc(Cl)ccc3c(Nc3ccc(C(=O)O)cc3)c2c1.Cl [TCMDC-138029] | 43.24 |
| O=C(Nc1cccc(-c2cccc(-c3nc4ccc(C(F)(F)F)cc4[nH]3)c2)c1)c1cnc[nH]1 [TCMDC-136935] | 37.83 |
| Cc1ccc(Nc2cc(C)nn2-c2nc(C)cc(=O)[nH]2)cc1 [TCMDC-123713] | 62.43 |

| SMILES | % Inhibition [%] |
| --- | --- |
| COc1cccc(C2C(C(=O)Nc3ccccc3)=C(C)N=c3sc(=Cc4ccc(O)cc4)c(=O)n32)c1 (stereo not shown) [TCMDC-125613] | -17.06 |
| CNc1ccc(CNCc2ccc(-c3ccc(-c4nc5cc(C(F)(F)F)ccc5[nH]4)s3)cc2)cc1.O=C(O)C(F)(F)F [TCMDC-132985] | 42.48 |
| COc1ccc(C2=C(Nc3ccc4oc5ccccc5c4c3)c3ccccc3C2=O)cc1 [TCMDC-125672] | 2.294 |
| CC1(C)N=C(N)N=C(N)N1OCCCOc1c(Cl)cc(Cl)cc1Cl [TCMDC-131623] | -2.968 |
| Cc1cccc2[nH]c(-c3cccc(-c4cccc(NC(=O)c5csnn5)c4)c3)nc12 [TCMDC-136904] | 82.61 |
| CC(C)Oc1ccc(N2CCN(CCCCNC(=O)c3ccc(NC(=O)c4ccc(Cl)cc4)cc3)CC2)c(OC(C)C)c1 [TCMDC-138245] | -2.12 |
| COc1ccc2ccccc2c1C=NNc1ccnc2cc(Cl)ccc12 [TCMDC-123949] | -70.44 |
| CC(CN(C)C)C(=O)Nc1cccc(-c2ccc(-c3nc4ccc(C(F)(F)F)cc4[nH]3)cc2)c1 (stereo not shown) [TCMDC-137112] | -57.5 |
| Nc1nc2c(cnn2CCCCCCCP(=O)(O)O)c(=O)[nH]1 [TCMDC-137339] | 21.15 |
| CCN(CC)CCNc1ccnc2[nH]c3ccc(C)cc3c12 [TCMDC-131833] | -0.1276 |
| O=C(/C=C/c1cc(F)cc(C(F)(F)F)c1)N1CCC(CN2CCC(c3c[nH]c4ccccc34)CC2)CC1 [TCMDC-140385] | -12.95 |
| OC(Cn1ccnc1)(c1ccc(Cl)cc1Cl)C1CCCCC1 (stereo not shown) [TCMDC-132084] | -1.887 |
| CCN(CCCN1CCCCC1)c1cc(C)nc(Nc2ccc(OC)cc2)n1 [TCMDC-132430] | -5.018 |
| O=C(NCc1ccccc1)c1ccc(C(=O)NCC2CNCCO2)cc1 (stereo not shown) [TCMDC-136507] | 8.876 |
| C=C[C@]1(C)C[C@@H](OC(=O)NC(=O)C2CCN(C(=O)CSc3ccccc3)CC2)[C@]2(C)[C@H](C)CC[C@]3(CCC(=O)[C@H]32)[C@@H](C)[C@@H]1O [TCMDC-139971] | 14.26 |
| CC(C)c1ccc(NC(=O)c2cccc(CN3CCCN(Cc4cccc(C#N)c4)CC3)c2)cc1 [TCMDC-135975] | 18.13 |
| CCc1ccc(CN2CCC(CNC(=O)c3cc(-c4ccccc4Cl)cs3)C2)cc1 (stereo not shown) [TCMDC-134433] | 74.35 |
| Cc1cccc2[nH]c(-c3ccc(-c4cccc(NC(=O)c5cnn6cccnc56)c4)cc3)nc12 [TCMDC-136865] | 23.94 |
| O=C(NC1CCC(N2CCCC(OCc3ccccc3)C2)CC1)c1cc2ccccc2[nH]1 (stereo not shown) [TCMDC-132892] | 14.17 |
| O=C(/C=C/c1cc(C(F)(F)F)ccc1F)N1CCC(CN2CCC(c3c[nH]c4ccccc34)CC2)CC1 [TCMDC-139857] | -24.43 |
| COc1cc(NC(=O)Nc2ccnc3ccccc23)cc(OC)c1 [TCMDC-139446] | 84.12 |
| Cc1cccc2[nH]c(-c3cccc(-c4cccc(NC(=O)NCc5ccccc5)c4)c3)nc12 [TCMDC-133159] | 13.2 |
| CN(C)CC(=O)Nc1cccc(Nc2nccc(NCC(O)c3ccccc3)n2)c1 (stereo not shown) [TCMDC-136472] | 19.31 |
